These results are taken from PubChem BioAssay (NCI).

Some test systems named below: SR leukemia; RPMI-8226 leukemia; OVCAR-8 ovarian; OVCAR-5 ovarian; OVCAR-4 ovarian; SK-OV-3 ovarian; IGROV1 ovarian; OVCAR-3 ovarian; HS 578T breast; NCI/ADR-RES ovarian.
What all share (assay): NCI-60 one-dose screen, 48 h (100 = growth as untreated, 0 = no growth, -100 = all killed)
Holding throughout (conditions): 10 µM unless noted

About 83,000 compounds went through this panel and 20% of them were active in at least one assay; those are over-represented in the sample as a whole.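 Values shown are percent growth following 48 h exposure of cells in 96-well plates to a single concentration of compound; below 10 was considered active.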 Unmarked numbers belong to inactive results. Calls of active or inactive are those of the source.

In the case of `CCNCCNc1cc(-c2ccc(C(F)(F)F)cc2)c(C#N)c2nc3ccccc3n12`, the growth in the assay with SR leukemia is -47.6% (active); in the assay on RPMI-8226 leukemia, -38.8% (active); in the assay on OVCAR-8 ovarian, -47.2% (active); with OVCAR-5 ovarian, -61.9% (active); in the assay with OVCAR-4 ovarian it was -61.8% (active); in the assay with SK-OV-3 ovarian, -94.1% (active). In addition, the growth in the assay on IGROV1 ovarian is -78.5% (active); with OVCAR-3 ovarian, -88.3% (active); in the assay with HS 578T breast it was -46.3% (active); in the assay with NCI/ADR-RES ovarian it was -49.7% (active).
As for `COc1ccc(/C=C(\C#N)n2nnc3cc(Cl)ccc32)cc1`, the growth in the assay with SR leukemia is 19%; with RPMI-8226 leukemia it was 8.04% (active); in the assay on OVCAR-8 ovarian, 12.6%; in the assay on OVCAR-5 ovarian, -33.7% (active); in the assay on OVCAR-4 ovarian it was 25.5%; in the assay with SK-OV-3 ovarian it was 44.4%. Further, the growth is 3.88% (active) in the assay with IGROV1 ovarian, -35.8% (active) in the assay with OVCAR-3 ovarian, -8.59% (active) with HS 578T breast and -11.6% (active) in the assay with NCI/ADR-RES ovarian.
Consider `O=C1C(=O)N(Cc2ccc(-c3ccccc3)cc2)c2ccc(OC(F)(F)F)cc21`, for which the growth in the assay with SR leukemia was 2.04% (active); with RPMI-8226 leukemia it was -5.6% (active); in the assay with OVCAR-8 ovarian, 23.6%; with OVCAR-5 ovarian it was 37.3%; in the assay on OVCAR-4 ovarian, 36.3%; with SK-OV-3 ovarian, 98.1%. Besides, the growth is 36% with IGROV1 ovarian, 24.7% in the assay on OVCAR-3 ovarian, 11.2% in the assay on HS 578T breast and 32.6% in the assay on NCI/ADR-RES ovarian.
For `CCOC(=O)n1cc(-c2nonc2-c2cn(C(=O)OCC)c3ccc(Br)cc23)c2ccccc21`, the growth is 78.4% in the assay with SR leukemia; 88.9% with RPMI-8226 leukemia; 85.6% in the assay on OVCAR-8 ovarian; 64.4% in the assay with OVCAR-5 ovarian; 79.1% in the assay on OVCAR-4 ovarian; 79.8% in the assay on SK-OV-3 ovarian. Also, the growth in the assay with IGROV1 ovarian was 52.6%; in the assay with OVCAR-3 ovarian it was 79.1%; in the assay on HS 578T breast, 87%; with NCI/ADR-RES ovarian, 86.5%.
On to `CN(/C(N)=N/N=C/c1c2ccccc2cc2ccccc12)C1CCCCC1`, for which the growth with SR leukemia is 0.552% (active); in the assay on RPMI-8226 leukemia, 2.66% (active); in the assay with OVCAR-8 ovarian, 56.3%; in the assay on OVCAR-5 ovarian, 78.8%; in the assay with OVCAR-4 ovarian, 27.6%; in the assay on SK-OV-3 ovarian it was 66%. Moreover, the growth is 40.3% with IGROV1 ovarian, 58.8% in the assay with OVCAR-3 ovarian, 66.6% with HS 578T breast and 45% in the assay on NCI/ADR-RES ovarian.
Turning to `N#C/C(=C\c1c(-c2ccccc2)[nH]c2ccccc12)C(N)=O`, the growth with SR leukemia is 9.47% (active); in the assay on RPMI-8226 leukemia it was 46.2%; in the assay on OVCAR-8 ovarian, 102%; with OVCAR-5 ovarian, 107%; in the assay on OVCAR-4 ovarian, 62.5%; in the assay on SK-OV-3 ovarian it was 93%. Also, the growth in the assay with IGROV1 ovarian is 77.1%; in the assay on OVCAR-3 ovarian it was 81.2%; in the assay on HS 578T breast, 76.5%; in the assay with NCI/ADR-RES ovarian, 77.6%.
Consider `COc1ccc(-c2cc(-c3cc(OC)c(OC)c(OC)c3)c(C#N)c(=O)n2CCCCC(=O)NO)cc1`, for which the growth in the assay with SR leukemia is 13.3%; with RPMI-8226 leukemia, 35.9%; in the assay on OVCAR-8 ovarian it was 42.4%; in the assay with OVCAR-5 ovarian, 76.6%; in the assay on OVCAR-4 ovarian, 67%; with SK-OV-3 ovarian, 87.1%. The growth in the assay with IGROV1 ovarian is 60.2%; with OVCAR-3 ovarian it was 62.1%; in the assay with HS 578T breast, 45%; in the assay on NCI/ADR-RES ovarian it was 38.8%.
As to `Nc1n[nH]c2ccc([C@H]3[C@@H]4C5CCC(C5)[C@@H]4c4c(ccc5[nH]ncc45)N3S(=O)(=O)C3CC3)cc12` (stereo not given in full), the growth in the assay with SR leukemia was 11.3%; in the assay with RPMI-8226 leukemia it was 4.56% (active); in the assay on OVCAR-8 ovarian, 17.4%; in the assay on OVCAR-5 ovarian, 23.4%; in the assay on OVCAR-4 ovarian it was 30.3%; in the assay with SK-OV-3 ovarian, 52.7%. In addition, the growth in the assay with IGROV1 ovarian was 18.8%; in the assay on OVCAR-3 ovarian it was -38.8% (active); with HS 578T breast, 22.7%; in the assay with NCI/ADR-RES ovarian, 0.763% (active).
Regarding `Nc1ncnc2c1c(-c1cccc(Cl)c1)nn2CC(=O)N1CCOCC1`, the growth is 116% in the assay with SR leukemia; 108% with RPMI-8226 leukemia; 102% in the assay on OVCAR-8 ovarian; 101% in the assay on OVCAR-5 ovarian; 96.6% in the assay with OVCAR-4 ovarian; 109% in the assay with SK-OV-3 ovarian. Moreover, the growth with IGROV1 ovarian is 99.2%; in the assay on OVCAR-3 ovarian, 106%; in the assay on HS 578T breast it was 103%; with NCI/ADR-RES ovarian, 103%.
For the molecule `COc1ccc(OC)c(/C=N/Nc2ncnc3c2c(C)nn3C)c1`, the growth with SR leukemia is 81.4%; in the assay on RPMI-8226 leukemia it was 100%; in the assay with OVCAR-8 ovarian, 109%; with OVCAR-5 ovarian, 93.2%; with OVCAR-4 ovarian it was 118%; in the assay with SK-OV-3 ovarian it was 102%. Further, the growth in the assay on IGROV1 ovarian was 102%; in the assay with OVCAR-3 ovarian it was 107%; in the assay with HS 578T breast, 88%; in the assay with NCI/ADR-RES ovarian, 101%.
On to `CCN(CC)CC(O)COc1c(Br)c(Br)c(Br)c2c1OC(C)(C)C2` (stereo not given), for which the growth is 16.7% in the assay with SR leukemia; 85.5% in the assay on RPMI-8226 leukemia; 126% in the assay on OVCAR-8 ovarian; 93.2% with OVCAR-5 ovarian; 82.9% in the assay with OVCAR-4 ovarian; 97.9% in the assay with SK-OV-3 ovarian. Further, the growth is 607% in the assay with IGROV1 ovarian, 14% in the assay on OVCAR-3 ovarian, -69.4% (active) with HS 578T breast and 85% in the assay on NCI/ADR-RES ovarian.
For `CCOC(=O)n1ccn(C)c1=S`, the growth in the assay with SR leukemia is 94.2%; in the assay with RPMI-8226 leukemia, 103%; with OVCAR-8 ovarian, 105%; in the assay with OVCAR-5 ovarian, 102%; in the assay on OVCAR-4 ovarian it was 110%; with SK-OV-3 ovarian, 85.3%. Also, the growth with IGROV1 ovarian is 110%; in the assay on OVCAR-3 ovarian, 106%; with HS 578T breast, 132%; in the assay with NCI/ADR-RES ovarian, 107%.
Regarding `Cc1ccc(NC(=O)c2sc3nc(C)c(Br)c(C)c3c2N)cc1`, the growth in the assay with SR leukemia is 81.6%; in the assay on RPMI-8226 leukemia, 83.3%; in the assay with OVCAR-8 ovarian, 39.7%; in the assay on OVCAR-5 ovarian, 79.1%; in the assay on OVCAR-4 ovarian it was 11.7%; in the assay with SK-OV-3 ovarian, 48.9%. In addition, the growth was 51.8% in the assay on IGROV1 ovarian, 67% in the assay with OVCAR-3 ovarian, 31.8% in the assay on HS 578T breast and 51.8% with NCI/ADR-RES ovarian.
In the case of `Cn1ccnc1C(=O)/C=C/c1ccc(CC(=O)Nc2cc(C(F)(F)F)cc(C(F)(F)F)c2)cc1`, the growth was 39.4% in the assay with SR leukemia; 55% in the assay with RPMI-8226 leukemia; 41% in the assay with OVCAR-8 ovarian; 83.8% in the assay on OVCAR-5 ovarian; 78.8% with OVCAR-4 ovarian; 109% with SK-OV-3 ovarian. The growth is 71.4% with IGROV1 ovarian, 62.6% with OVCAR-3 ovarian, 66.6% in the assay on HS 578T breast and 65.3% in the assay with NCI/ADR-RES ovarian.
